Assay outcomes: PubChem BioAssay, The Scripps Research Institute Molecular Screening Center
hgDAF12 agonist = activates the H. glycines DAF-12 receptor ligand-binding domain; HEK293 GAL4-hgDAF12 UAS-luciferase reporter, agonist luminescence; normalized to butyrate control; activation, % at 6.8 µM; hit rate 1.8% among 370,000;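 active = activation above a cutoff set at the mean of all screened compounds plus 3 SD, cut at about 10% in these data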;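 note: 0% = DMSO wells and 100% = sodium butyrate wells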
ssDAF12 agonist = activates DAF-12 receptor from parasite S. stercoralis; AID 652126; HEK293 ssDAF-12/GRIP1 lit1-tk-luc reporter, luminescence; % of 3 µM dafachronic acid response; hit rate 1% among 370,000; activation, % at 6.8 µM;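 active = activation above the mean over all tested compounds plus 3 SD, cut at about 0.9% in these data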;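 note: 0% = DMSO-only wells and 100% = 3 µM delta7-dafachronic acid wells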
DAX1 inh-1 = inhibitors of human orphan nuclear receptor DAX1 (NR0B1); hit rate 0.99% among 340,000; P51843; HEK293 Gal4-DAX1 luciferase reporter, luminescence; inhibition, % at 6.75 µM; AID 504766;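 active = inhibition above the mean over all tested compounds plus 3 SD, cut at about 4.2% in these data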;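 note: 0% = DAX1-transfected cells with DMSO and 100% = empty-vector control cells with DMSO; inhibition shows as a rise in luminescence from relieved DAX1 repression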
Target sequence (P51843 207-470 limits assumed): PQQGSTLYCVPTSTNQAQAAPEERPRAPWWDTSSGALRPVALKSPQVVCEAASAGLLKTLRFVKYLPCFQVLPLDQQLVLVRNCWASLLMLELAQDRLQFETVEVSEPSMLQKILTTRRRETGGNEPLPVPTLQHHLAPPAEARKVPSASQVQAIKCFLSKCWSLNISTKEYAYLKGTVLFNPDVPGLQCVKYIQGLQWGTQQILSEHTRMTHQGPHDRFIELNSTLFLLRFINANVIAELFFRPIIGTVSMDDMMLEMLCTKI
DAX1 inh-2 = inhibitors of DAX1 repression of SF-1 activated StAR promoter. HEK293T StAR-luciferase reporter, SF-1/DAX-1 repression relief. inhibition, % at 6.8 µM. hit rate 1.1% among 370,000. AID 652010;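 active = inhibition above the mean over all tested compounds plus 3 SD, cut at about 3.6% in these data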;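 note: 0% = DAX-1 cells with DMSO and 100% = cells lacking DAX-1 with DMSO; higher inhibition means more luminescence from relief of DAX-1 repression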
hcDAF12 agonist = activates DAF-12 receptor from parasite H. contortus. HEK293 hcDAF-12 lit1-tk-luc reporter, luminescence; 0% DMSO, 100% Δ7-dafachronic acid. activation, % at 6.8 µM. hit rate 1.4% among 370,000;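 active = activation above the mean of all tested compounds plus 3 SD, cut at about 5.5% in these data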;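 note: 100% = response to 3 µM Δ7-dafachronic acid high control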
Numbers without * were called inactive; . = no result given. An excerpt weighted towards active compounds, which were near 4.1% of everything screened.

SMILES	hgDAF12 agonist	ssDAF12 agonist	DAX1 inh-1	DAX1 inh-2	hcDAF12 agonist
CCc1cccc(NC(=O)Cn2c3[n+](c4ccc(C(F)(F)F)cc42)CCCCC3)c1	-5	-1	-1	0	0
CC(C)n1c(O)c(N=NC(=O)C2COc3ccccc3O2)c2ccccc21 (configuration not stated)	-2	1.1*	0	0	3
COc1ccc(/C=C2\SC(=O)N(CCCC(=O)Nc3ccc(C(=O)O)cc3)C2=O)cc1	-21	-4	-5	-7	-9
Cc1nc(C(=O)NNC(=O)c2ccccc2)c(C(F)(F)F)o1	0	-1	4.3*	0	-2
Cc1cccc(C2Nc3ccccc3C(=O)N2NC(=O)c2ccc([N+](=O)[O-])cc2)n1 (configuration not stated)	-2	-1	1	0	-2
CN(C)CCCN=c1cc(-c2ccccc2)oc2ccc(Cl)cc12	10	0	6.3*	4.4*	5
CC(C)c1ccc(Nc2nnc(SCC(=O)NCC3CCCO3)s2)cc1 (configuration not stated)	12*	-1	1	1	0
O=C(CCCC(=O)c1ccc(F)cc1)c1ccc(F)cc1	8	1	4.8*	2	2
CCN(CC)CCNC(=O)c1cc2c(=O)n(C)c3ccccc3c2n1C	4	0	3	4.2*	-2
Cn1ccc(NC(=O)c2ccc(Cl)cc2Cl)n1	7	-1	1	3.9*	-1
O=C(NCC(O)CN1CCOCC1)c1ccc([N+](=O)[O-])cc1 (configuration not stated)	-3	-1	6.2*	0	-2
CCCNc1c(N)n(-c2ccccc2)c(=O)[nH]c1=O	0	-2	6.1*	1	-1
CCn1c(COc2ccc(C)cc2)nnc1SCC(=O)Nc1ccc(Oc2ccccc2)cc1	-1	-1	.	-1	-1
O=C(CCCc1nc(-c2ccccc2)no1)NC1CCCCC1	0	1.1*	-1	-1	-3
O=C(NCCc1c[nH]c2ccccc12)c1cccnc1	2	1.9*	4	1	3
COc1ccc(C(=O)Nc2ccc3[nH]ccc3c2)cc1OC	6	-1	3	2	1
CC(C)(C)SCCNC(=O)c1ccccc1	7	0	3	2	2
Cc1ccc(C(=O)O)cc1NC(=O)C1CCCN1S(=O)(=O)c1cccc2nsnc12 (configuration not stated)	0	1.6*	0	0	0
Cc1ccc2cc(N)ccc2n1	-3	-1	0	1	1
Cn1c(=O)c(C(=O)CN2CCCc3ccccc32)c(N)n(Cc2ccccc2)c1=O	0	0	0	0	3
COc1ccc(CCNC(=O)C/C(C)=N/NC(=O)C23CC4CC(CC(C4)C2)C3)cc1OC	7	0.9*	1	2	2
Cc1ccc(NC(=O)NNC(=O)c2cccs2)cc1	7	-1	0	1	5.8*
CCc1ccn2cc(-c3ccc4c(c3)OCO4)nc2c1	-3	-2	.	0	1
CCn1c2ccccc2c2cc(NC(=O)COC(=O)c3cccc(F)c3)ccc21	-1	-1	.	-1	-3
C=CCN=C1NC(c2ccc(F)cc2)C(C(=O)OC)=C(C)N1Cc1ccccc1C(F)(F)F (configuration not stated)	2	-1	.	0	-2
SMILES	hgDAF12 agonist	ssDAF12 agonist	DAX1 inh-1	DAX1 inh-2	hcDAF12 agonist
O=C(O)/C=C/C(=O)Nc1c(F)cccc1F	-1	-1	4.2*	0	-2
COc1cc(NC(=O)C2CCCN(S(=O)(=O)c3cccc4cccnc34)C2)cc(OC)c1 (configuration not stated)	-5	-2	.	-2	-4
Cc1c(Cl)cnc(NC(=O)COC(=O)c2cc3c(s2)CCC(C)C3)c1Cl (configuration not stated)	5	1.4*	1	0	1
[O-][N+](=C(c1ccccc1)c1ccccc1)c1ccccc1	-1	0.9*	1	0	2
COc1ccccc1OCCC(=O)OCC(=O)Nc1ccc2c(c1)OCO2	0	-1	0	0	0
CN1c2ccccc2Oc2nnc(N3CCN(Cc4ccccc4)CC3)cc21	10*	-2	-3	0	-1
CC(=O)NC(CSC(CC(=O)c1ccco1)c1ccc(C)cc1)C(=O)O (configuration not stated)	1	-1	2	1	-1
COC(=O)c1c(NC(C)=O)sc(C(=O)Nc2ccccc2F)c1C	13*	-1	0	3	1
O=C(NN=C1CCCCCC1)c1ccc2c(c1)OCO2	10	-1	2	0	-1
COc1ccccc1NC(=S)OC1CCC12CCC(c1ccccc1)CC2 (configuration not stated)	2	-1	.	0	1
CN(c1ccc(OCC(=O)OCC(=O)NC2CCCC2)cc1)S(=O)(=O)c1ccc2ccccc2c1	1	1.2*	0	1	3
Cc1c[n+]([O-])cc(C)c1[N+](=O)[O-]	0	-1	0	-1	-1
O=c1[nH]nc(-c2ccc(F)cc2)cc1-c1ccccc1	-3	-2	-1	0	-2
O=CNc1cc(-c2cccc(F)c2)cn2c(-c3ccc(F)c(Cl)c3)cnc12	4	-1	.	1	-1
CCN1CCN(C(=O)c2cc3c(=O)n(C)c4ccccc4c3n2C)CC1	-1	-1	5.8*	2	2
COc1cccc(-c2nnc(SCC(=O)N3CC(C)CC(C)C3)o2)c1 (configuration not stated)	-1	-1	6.7*	0	-4
CCNC(=S)N1CCCC(c2nc3ccc(C)cc3[nH]2)C1 (configuration not stated)	0	-1	-1	-1	0
Cc1cc(/C=C(\C#N)C(=O)OCC(=O)Nc2ccc(OC(F)F)cc2)c(C)n1CC(C)C	8	-1	4	4.0*	0
O=C(Nc1ccc(Cl)c(Cl)c1)c1ccc(Cl)c(Cl)c1	13*	1	2	1	5
c1ccc2c(c1)-c1nc3ccccc3cc1C2N1CCCCC1 (configuration not stated)	10	1.4*	2	4.2*	4
O=C(C1=C(O)C(=O)N(CC2CCCO2)C1c1ccccc1[N+](=O)[O-])c1ccco1 (configuration not stated)	1	1.2*	1	0	5
COc1ccc(NC(=O)c2ccccc2C)cc1	6	0	6.3*	2	2
FC(F)(F)c1ccccc1Cc1c(-c2ccco2)nc2ccc(Br)cn12	-6	0	.	-1	3
CCc1ccc(OCC(=O)O/N=C(\N)c2ccccn2)cc1	11*	-1	.	3	3
Cc1ccc2nc3sc(C(=O)N4CCOCC4)c(N)c3cc2c1	9	1	1	3.7*	6.5*
COc1ccc(/C=N/NC(=O)CN2CCCc3ccccc32)c(OC)c1	1	0	0	0	5.8*
